These results are taken from PubChem BioAssay AID1631 (National Center for Advancing Translational Sciences (NCATS), 2009).

The campaign covered roughly 260,000 compounds. About 890 (0.34%) were called active. About 1% were inconclusive and are not listed. Calls follow the shape of the dose curve; as a rule, active = well fitted activation curve with a large enough effect; inconclusive = small, poorly fitted or top-dose-only effect; inactive = no such curve, though single readings can be large or run the other way. The list comes from a sample in which actives are over-represented; it also holds similar structures and randomly drawn compounds. Entries that show only a call come without a potency.
Potency is read from the fitted curve at half-maximal effect.

The target of the assay is Pyruvate kinase PKM (Homo sapiens) (UniProt P14618). In words: qHTS Assay for Activators of Human Muscle isoform 2 Pyruvate Kinase. Also: nearly all actives have a fitted effect of over 55% in size. Conditions: purified PKM2, Kinase-Glo ATP luminescence; Potency: activation; series mostly up to 57.5 µM. From the text: NIH Chemical Genomics Center [NCGC] Matthew G. Vander Heiden, M.D., Ph.D. [Harvard Medical School, 77 Avenue Louis Pasteur, Boston, MA 02115] MLPCN Grant: 1 R03 MH085679-01 NCGC Assay Overview: Human pyruvate kinase muscle 2 (hPK-M2) enzyme was supplied as a highly purified (>95% pure) preparation from Harvard Medical School and assayed for its ability to generate ATP from ADP using phosphoenolpyruvate (PEP) as a substrate. ATP generation was detected in a coupled reaction by luciferase-mediated luminescence, an ATP-dependent process. […] The enzyme was assayed at an intermediate level of activity to screen for both inhibitors and activators.
Chain of Pyruvate kinase PKM (Homo sapiens) (P14618 whole entry, looked up, canonical isoform): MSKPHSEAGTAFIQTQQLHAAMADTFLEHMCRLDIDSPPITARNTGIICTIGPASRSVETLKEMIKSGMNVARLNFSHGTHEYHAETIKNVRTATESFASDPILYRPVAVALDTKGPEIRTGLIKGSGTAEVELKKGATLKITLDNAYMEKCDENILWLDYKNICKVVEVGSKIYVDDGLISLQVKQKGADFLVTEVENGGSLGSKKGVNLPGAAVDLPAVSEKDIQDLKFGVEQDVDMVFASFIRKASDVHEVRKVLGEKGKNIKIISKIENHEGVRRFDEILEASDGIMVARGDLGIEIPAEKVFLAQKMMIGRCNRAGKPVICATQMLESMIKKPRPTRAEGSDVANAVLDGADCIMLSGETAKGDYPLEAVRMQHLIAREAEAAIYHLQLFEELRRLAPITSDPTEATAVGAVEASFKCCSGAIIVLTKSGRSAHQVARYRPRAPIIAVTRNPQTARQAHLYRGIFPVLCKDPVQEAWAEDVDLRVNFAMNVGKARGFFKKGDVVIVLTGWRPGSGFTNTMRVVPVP
NCGC Assay Protocol Summary: Three uL of substrate mix (at r.t.) in assay buffer (50 mM Imidazole pH7.2, 50 mM KCl, 7 mM MgCl2, 0.01% Tween 20, 0.05% BSA) was dispensed into white solid bottom 1,536 well microtiter plates so that the final concentrations of substrates in the assay were 0.1 mM ADP and 0.5 mM PEP. 23 nL of compound were delivered by a pin tool and 1 uL of enzyme mix in assay buffer (4 degree Celsius) was added. Plates were incubated at room temperature for 1 hour. Two uL of detection mix (Kinase-Glo, Promega; at 4 degree Celsius protected from light) was added and luminescence read by a ViewLux (Perkin Elmer) at 5 second exposure/plate. Data were normalized to the uninhibited and AC100 inhibition (no enzyme). To monitor activation, the first column contained a titration of the activator, NCGC00031955-01 (16-point 1:2 dilutions in duplicate starting at 57 uM) and the first 16 rows of column 4 contained 57 uM of NCGC00031955-01.
(In general: qHTS replaces the single test concentration by a dilution series.)
As for `O=c1c2ccccc2nc(/C=C/c2ccco2)n1-c1ccccc1O`, the Potency was 3.98 µM (active).

On to `O=c1c2ccccc2nc(-c2ccco2)n1-c1ccc(Br)cn1`, for which the activation result was “inactive”. On the same count and under the same terms, as for `Cc1nc2ccccc2c(=O)n1-c1ccc(Cl)cc1Cl`, the figure is -0.0497% [at 11.5 µM, 0% is enzyme alone, no compound] (inactive); as for `CCCCn1c(=O)c(C(=O)Nc2ccccc2Cl)c(O)c2ccccc21`, “inactive”; as for `CN(C)C(=O)Oc1ccc(NC(=O)N2CCOCC2)cc1`, “inactive”.
